Measurements as given in PubChem BioAssay AID1117361 (Southern Research Institute, 2015).
Screen size: about 3,600 compounds; about 900 (25%) were called active. No rule for the calls is given here. Only a sample is shown. Measured potencies and affinities stand elsewhere.

biological target: Protein Tat (Human immunodeficiency virus type 1 group M subtype B (isolate HXB2)) (UniProt P04608); assay: inhibitors of Tat binding to TAR RNA, dose response, counter-screen for Vif-APOBEC3G degradation inhibitor project, biochemical, fluorescence polarization, FAM-labeled TAR RNA (AID 1117361); conditions: outcome: dose series up to 100 µM unless noted; series mostly up to 100 µM

Compound | outcome
Cc1cc(NC(=O)c2ccccc2F)n(-c2nc3ccccc3[nH]2)n1 | inactive
CC(C)(C)NC(=O)NC(=O)COc1ccccc1C#N | inactive
CC1CN(C(=O)N[C@@H](Cc2ccccc2)C(=O)O)CC(C)O1 (stereo partly drawn) | inactive
Cc1ccc(CC(NC(=O)c2ccccc2)C(=O)NC(C)C(=O)O)cc1 (stereo not drawn) | inactive
O=C(CSc1nc2ccccc2c(=O)n1NC(=O)Cc1ccccc1)NCc1ccccc1 | inactive
C=C(Br)Cn1c(CC)nc2ccccc21 | inactive
COC(=O)Cc1cc(=O)n2[nH]c(C)cc2n1 | inactive
CCOC(=O)Cc1csc(N/N=C\c2cccc(Br)c2)n1 | inactive
CC(=O)N1CCc2cc(S(=O)(=O)NCCC(=O)Nc3cc(C)cc(C)c3)ccc21 | inactive
Oc1ccccc1-c1cc(C(F)(F)C(F)F)[nH]n1 | inactive
OC(CN1CCN(c2ccccc2)CC1)c1ccc2c(c1)CCN2 (stereo not drawn) | inactive
CCc1ccc(-c2nc(SCC(=O)c3c(N)n(C4CC4)c(=O)[nH]c3=O)n[nH]2)cc1 | inactive
O=C(COC(=O)Cc1ccc(Cl)cc1)NCc1ccco1 | inactive
COc1ccc(CC(=O)OCC(=O)NCc2ccco2)cc1OC | inactive
COc1cc(C(=O)Nc2ccc(N3CCCS3(=O)=O)cc2)c([N+](=O)[O-])cc1OC | inactive
Cc1cc(O)c(-c2n[nH]c3c2C(c2cccc(O)c2)N(Cc2cccnc2)C3=O)cc1Cl (stereo not drawn) | inactive
N#Cc1c(NC(=O)CSc2nnnn2C2CCCCC2)sc2c1CCCC2 | inactive
CCCn1c2ccccc2c2nnc(SC(CC)C(=O)Nc3sc4c(c3C#N)CCCC4)nc21 (stereo not drawn) | inactive
CCCC(C)NC(=O)CSCc1ccc(OC)cc1 (stereo not drawn) | inactive
CCNc1nc(NCC)nc(OCCNS(=O)(=O)c2cc(C)ccc2C)n1 | inactive
COc1ccccc1C=NC(CO)C(O)c1ccc([N+](=O)[O-])cc1 (stereo not drawn) | inactive
Cc1c(NC(=O)NCCN2C(=O)C3C4C=CC(C4)C3C2=O)c(=O)n(-c2ccccc2)n1C (stereo not drawn) | inactive
O=C(NCN1C(=O)C2C3C=CC(C3)C2C1=O)OC1CCCCC1 (stereo not drawn) | inactive

Compound | outcome
C=CCc1c(C)nc2c(C(=O)O)cnn2c1C | inactive
Cc1ccccc1-c1nc(CN2CCC(C(=O)N3CCN(c4ccccn4)CC3)CC2)c(C)o1 | inactive
COc1ccc(-c2cc(-c3ccccc3)c(C#N)c(S(C)=O)n2)cc1 (stereo not drawn) | inactive
Cc1cccc(C)c1NC(=O)c1ccc(-n2cnnn2)cc1 | inactive
COc1ccc(C2=NOC(C(=O)NCc3cccs3)C2)cc1OC (stereo not drawn) | inactive
Cc1cccc(N2C(=O)CN=C2Nc2nc(C)cc(C)n2)c1 | inactive
COc1ccc(/C=N/OCC(=O)Nc2cc(C)on2)cc1OC | inactive
COC(=O)C1CCN(c2ccc([N+](=O)[O-])cc2)CC1 | inactive
O=C(Nc1ccc(N2CCCCC2)cc1)c1cc([N+](=O)[O-])cc([N+](=O)[O-])c1 | inactive
CC1(C)Cc2ccccc2C(/C(=N/O)C(N)=O)=N1 | inactive
COc1ccc2cnn(CCOc3cc(C)ccc3C(C)C)c(=O)c2c1OC | inactive
Cc1nc(N(C)C)c2sc(=S)n(C)c2n1 | inactive
Cc1cccc(NC(=O)CSc2nnc(CCC(=O)Nc3ccc(C)c(Cl)c3)n2C)c1 | inactive
CCCCc1nccn1CCn1ccnc1CCCC | inactive
CCc1ccc(C2C(C(C)=O)=C(C(=O)OC)Nc3nnnn32)cc1 (stereo not drawn) | inactive
COc1ccc(S(=O)(=O)Nc2cc(SCC(=O)O)c(O)c3ccccc23)cc1 | inactive
COC(=O)COc1ccc(S(=O)(=O)Nc2ccc(C(N)=O)cc2)cc1C | inactive
CCc1ccc(CCC(=O)Nc2ccc(S(N)(=O)=O)cc2)o1 | inactive
Cc1onc(-c2ccccc2)c1CNC(=O)C1COc2ccccc2O1 (stereo not drawn) | inactive
CCc1cccc(NC(=O)Cn2ncn3c(cc4ccccc43)c2=O)c1 | inactive
O=S(=O)(c1ccc(OCc2nc3ccccc3s2)c(Cl)c1)N1CCOCC1 | inactive
COc1ccc(C(=O)N2CC3(C)CC2CC(C)(C)C3)cc1 (stereo not drawn) | inactive
Cc1ccc(OCCN2CCCCCC2)c(C)c1 | inactive

Compound | outcome
COc1cccc(/C=N/NC(=O)c2cnccn2)c1O | inactive
CN(C)S(=O)(=O)c1ccc(NC(=O)c2cc3ccccc3o2)cc1 | inactive
Cc1c(/C=N\NC(=O)c2csc3ccccc23)cnn1C | inactive
CCN(CC)S(=O)(=O)c1cccc(NN=c2c(=O)c3ccccc3c2=O)c1 | inactive
Cc1cccc(N/C=C/C(=C(C#N)C#N)N(C)C)c1 | inactive
CC1CCCCC1NC(=S)Nc1cccc(S(=O)(=O)N(C)C)c1 (stereo not drawn) | inactive
Cc1cc(SCC(=O)N/N=C/c2ccc(O)c(O)c2O)c(C)cc1Br | inactive
CCn1c(C)nc2cc(C(=O)NNC(=O)CCC3CCCCC3)ccc21 | inactive
CNC(=O)CN(C)S(=O)(=O)c1ccc(F)cc1 | inactive
C=CCSc1nnc(NC(=O)CSc2nnc(C)s2)s1 | inactive
COc1ccc(C(=O)n2nc(-c3ccccc3)nc2SC)cc1 | inactive
CCOc1ccc(NC(=O)C2CCCN(S(=O)(=O)c3c(C)n[nH]c3C)C2)cc1 (stereo not drawn) | inactive
CCCNC(=O)Cn1c2ccccc2c2nc(=O)cc(C)n21 | inactive
CCOC(=O)c1c(C)[nH]c(C(=O)CSc2nnc(C3CC3)n2N)c1C | inactive
CN(C)S(=O)(=O)N1CCN(c2ccc(Cl)cc2)CC1 | inactive
CCCC(=O)NC(C)C(c1cccs1)N1CCN(C)CC1 (stereo not drawn) | inactive
Cc1ccc(S(=O)(=O)N(C)c2ccccc2C(=O)N2CCCC2)cc1 | inactive
COc1cc(C(=O)NNC(=S)NCc2ccco2)cc(OC)c1OC | inactive
O=C(NCCc1ccccc1)c1ccc2c(c1)N(Cc1ccccc1)C(=O)CS2=O (stereo not drawn) | inactive
O=C(NCc1ccco1)c1ccc2snnc2c1 | inactive
COc1ccc(C(=O)NCc2cccnc2)cc1OC | inactive
CCS(=O)(=O)N1CCC(C(=O)NCc2ccccn2)CC1 | inactive
O=C(CCS(=O)(=O)c1cccs1)Nc1ccc(C(=O)NCc2ccccc2)cc1 | inactive

Compound | outcome
COc1ccc(CCNC(=O)Cn2nnc(-c3cccc(OC)c3OC)n2)cc1OC | inactive
O=C(Cc1ncn[nH]1)NCCc1ccccc1 | inactive
CC(C)(C)c1ccc(S(=O)(=O)NCc2ccc(C(=O)NCc3ccccn3)cc2)cc1 | inactive
CC(c1nnc(SCn2nnc3ccccc3c2=O)n1-c1ccc(Cl)cc1)N(C)C (stereo not drawn) | inactive
COc1cccc(-c2nc(CS(=O)(=O)CC(=O)NC3CC3)c(C)o2)c1 | inactive
CCOc1ccc(N2CC(C(=O)NCC(=O)Nc3ccc(F)c(F)c3F)CC2=O)cc1 (stereo not drawn) | inactive
NS(=O)(=O)c1ccc(NC(=O)c2ccccc2C(=O)N2CCCCC2)cc1 | inactive
CCN(C(=O)CCc1nc(-c2ccccc2F)no1)c1cc(OC)ccc1OC | inactive
COc1ccccc1NC(=O)COC(=O)c1cc2c(s1)CCC2 | inactive
CCOC(=O)c1cccc2c(=O)c(C(=O)c3ccc(Cl)cc3)c(C(=O)OC)[nH]c12 | inactive
C/C(=N\OC(=O)c1ccc(F)cc1)c1sc(-c2ccccc2)nc1C | inactive
CC1CCc2cc(F)ccc2N1C(=O)C1(C)CC1(Cl)Cl (stereo not drawn) | inactive
O=C(NCc1ccccn1)c1ccc(Cn2cc(Br)cn2)o1 | inactive
C/C(=N\O)C(=O)NCc1ccccn1 | inactive
O=C(NC1=CC(=O)c2ccccc2C1=O)c1ccccc1 | inactive
Cc1ccc(NC(=O)CNC(=O)COc2ccccc2)nc1 | inactive
COc1ccc2cc(C(=O)N3CCOCC3)sc(=O)c2c1OC | inactive
COc1ccc(OC)c(/C(O)=C/C(=O)C(=O)Nc2ccccc2OC)c1 | inactive
COc1ccc(/C=C(/NC(C)=O)C(=O)O)cc1 | inactive
COc1ccc(/C=C/C(=O)NC(=S)Nc2ccccn2)cc1 | inactive
COc1ccccc1/C=C/C=C1N=C(/C=C/c2ccc(Cl)cc2)OC/1=O | inactive
CN1C(=O)CC(N2CCN(C(=O)c3ccccc3)CC2)C1=O (stereo not drawn) | inactive
Cc1cc(-n2ccnc2)n2c(nc3ccccc32)c1C#N | inactive

Compound | outcome
COc1cc(-n2cnnn2)ccc1S(=O)(=O)N1CCOCC1 | inactive
CCCn1c(=O)c(-c2ccccc2)c(O)c2ccccc21 | inactive
O=C1c2ccccc2S(=O)(=O)N1CC(O)COc1ccc(Br)cc1 (stereo not drawn) | inactive
CCOC(=O)C1C(c2ccc(O)c(OCC)c2)NC(=S)NC1(O)C(F)(F)F (stereo not drawn) | inactive
CS(=O)(=O)c1ccc(Cl)c(NC(=O)COC(=O)COc2ccc3c(c2)CCC3)c1 | inactive
COc1ccc(CNC(=O)CN(CC2CCCO2)C(=O)CNS(=O)(=O)c2ccc(C)cc2)cc1 (stereo not drawn) | inactive
COc1cccc(CNC(=O)Cn2c(=O)oc3ccccc32)c1OC | inactive
COc1ccc(OC)c(NC(=O)c2[nH]c(C)c(C(C)=O)c2C)c1 | inactive
COc1ccc(OC)c(/C(O)=C/C(=O)C(=O)Nc2cc(C)ccc2OC)c1 | inactive
COc1ccc(CC(=O)OCc2cc3ccc(C)cc3[nH]c2=O)cc1 | inactive
N=c1sccn1CC(=O)Nc1ccc2c(c1)CCC2 | inactive
COc1ccc(OC)c(C2C(C(=O)c3cc4ccccc4o3)=C(O)C(=O)N2c2cc(C)on2)c1 (stereo not drawn) | inactive
CCC(C)NC(=S)NNC(=O)c1ccc(C(C)(C)C)cc1 (stereo not drawn) | inactive
Cc1cc2c(=Cc3ccc(N(C)C)cc3)c3ccccc3n2[n+]1C | inactive
COc1cccc(C=Nc2cc(C(C)C)c(O)cc2C)c1O | inactive
Oc1cccc(/C=N/NC(=S)NCCN2CCOCC2)c1O | inactive
COc1cccc(CC(NC(C)=O)C(=O)NC2CCN(S(=O)(=O)c3ccc4ccccc4c3)CC2)c1 (stereo not drawn) | inactive
COc1ccccc1N1CCN(CC(O)COCCOc2ccc(Br)cc2)CC1 (stereo not drawn) | inactive
CC(=O)Nc1ccc(C(=O)Nc2cccc(-c3cnc4ccccc4n3)c2)cc1 | inactive
CC(=O)Nc1ccc(N/C=C/C(=O)C(C)(C)C)cc1 | inactive
Cc1ccc(NC(=O)c2ccc(Cl)c(N3C(=O)C=CC3=O)c2)cc1 | inactive
